Assay results from PubChem BioAssay AID1159580 (chemical genetic matrix, 2015).
Hit rate of the full screen: of about 5,500 compounds, about 2,000 (36%) were called active. Not shown: some 18% with an inconclusive outcome. Cut-off read from the data, not from the text of the source: active = normalized growth mostly below about 0.91 (no sharp cut-off); inconclusive = no clear call, values can overlap the other calls; inactive = mostly above about 0.92. The list shows a part of the results.

Experiment: chemical genetic growth profiling, strain panel (AID 1159580);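 note: tested at 20 µM; growth read once vehicle control cultures reached saturation at 30 °C; 1 = growth at the plate median or of vehicle wells; lower values mean less growth of the strain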
Settings: growth OD

Measured: normalized growth

CO[C@@]1(NC(=O)CSCC#N)C(=O)N2C(C(=O)O)=C(CSc3nnnn3C)CSC21 (some centres not stated)
inactive: S. cerevisiae deletion strains, locus YJR075W, strain HOC1, active compounds read low 1.01 | S. cerevisiae deletion strains, locus YKL009W, strain mrt4, active compounds read low 1.04 | S. cerevisiae deletion strains, locus YKL068W, active compounds read low 1.02 | S. cerevisiae deletion strains, locus YKL085W, strain MDH1 (second series), active compounds read low 1.03 | S. cerevisiae deletion strains, locus YKL085W, strain MDH1, active compounds read low 1.03 | S. cerevisiae deletion strains, locus YKL160W, strain elf1, active compounds read low 0.959 | S. cerevisiae deletion strains, locus YKL190W, strain CNB1, active compounds read low 0.995 | S. cerevisiae deletion strains, locus YKR001C, strain vps1, active compounds read low 1.04 | S. cerevisiae deletion strains, locus YKR026C, strain gcn3, active compounds read low 0.996 | S. cerevisiae deletion strains, locus YKR091W, strain srl3, active compounds read low 0.982 | S. cerevisiae deletion strains, locus YLL001W, strain dnm1, active compounds read low 0.96 | S. cerevisiae deletion strains, locus YLL026W, active compounds read low 0.986 | S. cerevisiae deletion strains, locus YLL041C, strain sdh2, active compounds read low 0.978 | S. cerevisiae deletion strains, locus YLR027C, strain aat2, active compounds read low 0.99 | S. cerevisiae deletion strains, locus YLR039C, strain RIC1, active compounds read low 1.07 | S. cerevisiae deletion strains, locus YLR058C, strain SHM2, active compounds read low 1.01 | S. cerevisiae deletion strains, locus YLR102C, strain apc9, active compounds read low 1.04 | S. cerevisiae deletion strains, locus YLR113W, strain HOG1, active compounds read low 0.96 | S. cerevisiae deletion strains, locus YLR221C, strain rsa3, active compounds read low 0.98 | S. cerevisiae deletion strains, locus YLR258W, strain gsy2, active compounds read low 0.98 | S. cerevisiae deletion strains, locus YLR262C, strain YPT6 (second series), active compounds read low 0.981 | S. cerevisiae deletion strains, locus YLR262C, strain YPT6, active compounds read low 1.09 | S. cerevisiae deletion strains, locus YLR268W, strain sec22, active compounds read low 1.02 | S. cerevisiae deletion strains, locus YLR320W, strain mms22, active compounds read low 0.953 | S. cerevisiae deletion strains, locus YLR330W, strain CHS5, active compounds read low 1.01 | S. cerevisiae deletion strains, locus YLR342W, strain FKS1 (second series), active compounds read low 1.01 | S. cerevisiae deletion strains, locus YLR342W, strain FKS1, active compounds read low 0.967 | S. cerevisiae deletion strains, locus YLR357W, strain rsc2, active compounds read low 0.915 | S. cerevisiae deletion strains, locus YLR370C, strain arc18, active compounds read low 0.984 | S. cerevisiae deletion strains, locus YLR371W, strain rom2, active compounds read low 1.04 | S. cerevisiae deletion strains, locus YLR384C, strain iki3, active compounds read low 1 | S. cerevisiae deletion strains, locus YLR418C, strain cdc73, active compounds read low 1.04 | S. cerevisiae deletion strains, locus YML016C, strain PPZ1, active compounds read low 1.01 | S. cerevisiae deletion strains, locus YML032C, strain rad52, active compounds read low 1.05 | S. cerevisiae deletion strains, locus YML120C, strain ndi1, active compounds read low 0.988 | S. cerevisiae deletion strains, locus YML124C, strain tub3, active compounds read low 1.02 | S. cerevisiae deletion strains, locus YMR058W, strain fet3, active compounds read low 1.01 | S. cerevisiae deletion strains, locus YMR078C, strain ctf18, active compounds read low 1.03 | S. cerevisiae deletion strains, locus YMR125W, strain sto1, active compounds read low 1.01 | S. cerevisiae deletion strains, locus YMR129W, active compounds read low 0.995 | S. cerevisiae deletion strains, locus YMR205C, strain PFK2, active compounds read low 0.965 | S. cerevisiae deletion strains, locus YMR223W, strain ubp8, active compounds read low 1.04 | S. cerevisiae deletion strains, locus YMR231W, strain pep5, active compounds read low 0.985 | S. cerevisiae deletion strains, locus YMR263W, strain SAP30, active compounds read low 1.01 | S. cerevisiae deletion strains, locus YMR307W, strain GAS1, active compounds read low 1.05 | S. cerevisiae deletion strains, locus YNL067W, strain RPL9B, active compounds read low 1.01 | S. cerevisiae deletion strains, locus YNL071W, strain lat1, active compounds read low 0.991 | S. cerevisiae deletion strains, locus YNL128W, strain TEP1, active compounds read low 1.02 | S. cerevisiae deletion strains, locus YNL153C, strain GIM3, active compounds read low 1.01 | S. cerevisiae deletion strains, locus YNL183C, strain NPR1, active compounds read low 0.926 | S. cerevisiae deletion strains, locus YNL209W, strain ssb2, active compounds read low 0.988 | S. cerevisiae deletion strains, locus YNL233W, strain BNI4, active compounds read low 1.02 | S. cerevisiae deletion strains, locus YNL248C, strain rpa49, active compounds read low 0.973 | S. cerevisiae deletion strains, locus YNL250W, strain rad50, active compounds read low 1.05 | S. cerevisiae deletion strains, locus YNL271C, strain bni1, active compounds read low 1.04 | S. cerevisiae deletion strains, locus YNL298W, strain CLA4, active compounds read low 1.04 | S. cerevisiae deletion strains, locus YNL307C, strain MCK1, active compounds read low 1.04 | S. cerevisiae deletion strains, locus YNL322C, strain KRE1 (second series), active compounds read low 0.959 | S. cerevisiae deletion strains, locus YNL322C, strain KRE1, active compounds read low 1.02 | S. cerevisiae deletion strains, locus YNR049C, strain mso1, active compounds read low 0.975 | S. cerevisiae deletion strains, locus YNR052C, strain pop2, active compounds read low 1.05 | S. cerevisiae deletion strains, locus YOL006C, strain TOP1, active compounds read low 1.03 | S. cerevisiae deletion strains, locus YOL012C, strain htz1 1.23 | S. cerevisiae deletion strains, locus YOL147C, strain pex11, active compounds read low 1.03 | S. cerevisiae deletion strains, locus YOR001W, strain rrp6, active compounds read low 1.01 | S. cerevisiae deletion strains, locus YOR061W, strain CKA2, active compounds read low 1.01 | S. cerevisiae deletion strains, locus YOR069W, strain VPS5, active compounds read low 1.01 | S. cerevisiae deletion strains, locus YOR070C, strain gyp1, active compounds read low 0.989 | S. cerevisiae deletion strains, locus YOR080W, strain dia2, active compounds read low 0.997 | S. cerevisiae deletion strains, locus YOR083W, strain WHI5, active compounds read low 0.913 | S. cerevisiae deletion strains, locus YOR106W, strain vam3, active compounds read low 0.968 | S. cerevisiae deletion strains, locus YOR136W, strain idh2, active compounds read low 1.04 | S. cerevisiae deletion strains, locus YOR144C, strain elg1, active compounds read low 1.02 | S. cerevisiae deletion strains, locus YOR184W, strain ser1, active compounds read low 1.05 | S. cerevisiae deletion strains, locus YOR231W, strain MKK1, active compounds read low 0.976 | S. cerevisiae deletion strains, locus YOR265W, strain rbl2, active compounds read low 0.974 | S. cerevisiae deletion strains, locus YOR270C, strain vph1, active compounds read low 0.993 | S. cerevisiae deletion strains, locus YOR290C, strain snf2, active compounds read low 0.966 | S. cerevisiae deletion strains, locus YOR316C, strain cot1, active compounds read low 1.03 | S. cerevisiae deletion strains, locus YPL051W, strain arl3, active compounds read low 0.98 | S. cerevisiae deletion strains, locus YPL055C, strain LGE1, active compounds read low 1.05 | S. cerevisiae deletion strains, locus YPL078C, strain atp4, active compounds read low 0.98 | S. cerevisiae deletion strains, locus YPL106C, strain sse1, active compounds read low 0.948 | S. cerevisiae deletion strains, locus YPL240C, strain hsp82, active compounds read low 0.997 | S. cerevisiae deletion strains, locus YPL241C, strain CIN2, active compounds read low 1.01 | S. cerevisiae deletion strains, locus YPL256C, strain CLN2, active compounds read low 1 | S. cerevisiae deletion strains, locus YPR119W, strain clb2, active compounds read low 1.04 | S. cerevisiae deletion strains, locus YPR141C, strain kar3, active compounds read low 1.05 | S. cerevisiae deletion strains, locus YPR163C, strain tif3, active compounds read low 1.03 | S. cerevisiae deletion strains, locus YPR167C, strain met16, active compounds read low 1.04 | S. cerevisiae deletion strains, strain wtn01, active compounds read low 1.02 | S. cerevisiae strains, strain wild type, active compounds read low 1.01
